In the supplement of paper PMC11732987, “Enantioselective OTUD7B fragment discovery through chemoproteomics screening and high-throughput optimisation” (Communications Chemistry, 2025):

What was measured:
Test in all cases: log2 ratio of Biotin-Ahx-Ub-VS probe labelling (compound/DMSO); higher = less target engagement, active = hit call of the paper (q ≤ 0.05, log2 ratio ≤ -1)
Details in all cases: treatment time: 3 h
[1] = compound: CCC1N(CCc2sccc12)C(=O)CCl
Summary of the method: (§1)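 Compound at 50 or 200 µM, or DMSO, was applied for 3 h in triplicate to HEK293T lysate (495 µg per sample, Tris/CHAPS/IGEPAL buffer with protease inhibitors), after which Biotin-Ahx-Ub-VS was added at 0.5 µM final for 1 h. The labelled DUBs were pulled down with NeutrAvidin, digested with LysC and trypsin, and run by diaPASEF LC-MS/MS. Ratios are averaged base-two logs of compound over DMSO from median-normalised label-free quantities by unpaired t-test, counting only proteins with at least 2 unique peptides.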

[2] = compound: CN1c2ccccc2C(CS1(=O)=O)NC(=O)CCl
Summary of the method: as §1

[3] = compound: Cl.ClCC(=O)N1CCc2ncncc2C1
Summary of the method: as §1

[4] = compound: Cl.Cn1ncc2C(CCCc12)NC(=O)CCl
Summary of the method: as §1

[5] = compound: ClCC(=O)NC1CCOc2ccccc12
Summary of the method: as §1

[6] = compound: ClCC(=O)NC1CCCc2ccccc12
Summary of the method: (§2)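 These values are averaged ratios of compound to vehicle, tested by unpaired t-test. HEK293T lysate (495 µg per sample) was preincubated in triplicate with compound across a concentration series or vehicle for 3 h and then with Biotin-Ahx-Ub-VS at 0.5 µM final for 1 h. Deubiquitinases carrying the probe were NeutrAvidin-enriched, digested with LysC and trypsin, and measured by diaPASEF LC-MS/MS. Ratios are expressed as log2 from global-median-normalised Spectronaut label-free quantities, and only proteins with two or more unique peptides were included.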

[7] = compound: ClCC(=O)N[C@@H]1CCCc2ccccc12
Summary of the method: as §2

[8] = compound: ClCC(=O)N[C@H]1CCCc2ccccc12
Summary of the method: as §2

[9] = compound: CCC1N(CCc2cc(OC)c(Cl)cc12)C(=O)CCl
Summary of the method: as §1

[10] = compound: CCCC1N(CCc2cc(OC)c(OC)cc12)C(=O)CCl
Summary of the method: as §1

[11] = compound: CN(Cc1cccc(Br)c1)C(=O)CCl
Summary of the method: as §1

[12] = compound: CN(Cc1ccccc1)C(=O)CCl
Summary of the method: as §1

[13] = compound: COc1ccc(CN(C)C(=O)CCl)cc1
Summary of the method: as §1

[14] = compound: COc1cccc(CN(CCCc2ccccc2)C(=O)CCl)c1
Summary of the method: as §1

[15] = compound: ClCC(=O)N1CCc2cc(Cl)c(Cl)cc2C1
Summary of the method: as §1

[16] = compound: ClCC(=O)N1CCc2nc(ncc2C1)-c1ccccc1
Summary of the method: as §1

[17] = compound: ClCC(=O)N1CCc2nocc2C1
Summary of the method: as §1

[18] = compound: ClCC(=O)N1CCc2scc(Br)c2C1
Summary of the method: as §1

[19] = compound: ClCC(=O)NC(C1CCCC1)c1cccs1
Summary of the method: as §1

[20] = compound: CN(Cc1cccc(OCc2ccccc2C)c1)C(=O)CCl
Summary of the method: as §1

Measured: log2 ratio of Biotin-Ahx-Ub-VS probe labelling

USP46 (UniProt P62068)
Chain of UniProt P62068 (P62068 whole entry): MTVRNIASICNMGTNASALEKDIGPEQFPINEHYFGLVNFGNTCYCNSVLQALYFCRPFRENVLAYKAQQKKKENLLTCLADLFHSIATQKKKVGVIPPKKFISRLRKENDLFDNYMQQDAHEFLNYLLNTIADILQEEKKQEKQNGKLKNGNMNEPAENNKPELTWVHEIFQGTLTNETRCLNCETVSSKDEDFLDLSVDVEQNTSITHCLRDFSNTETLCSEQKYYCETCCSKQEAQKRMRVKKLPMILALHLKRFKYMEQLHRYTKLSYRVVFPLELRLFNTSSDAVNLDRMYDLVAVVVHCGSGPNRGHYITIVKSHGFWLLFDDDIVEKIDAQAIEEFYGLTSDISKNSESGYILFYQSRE
active: [9]; compound concentration: 200uM -1.5 | [12]; compound concentration: 200uM -1.01 | [14]; compound concentration: 200uM -1.33 | [15]; compound concentration: 200uM -2.77 | [16]; compound concentration: 200uM -1.12 | [18]; compound concentration: 200uM -1.43
inactive: [1]; compound concentration: 50uM 0.00875 | [1]; compound concentration: 200uM -0.386 | [2]; compound concentration: 50uM -0.283 | [2]; compound concentration: 200uM -0.392 | [3]; compound concentration: 50uM -0.496 | [3]; compound concentration: 200uM -0.363 | [4]; compound concentration: 50uM 0.0697 | [4]; compound concentration: 200uM -0.0122 | [5]; compound concentration: 50uM -0.118 | [5]; compound concentration: 200uM -0.18 | [6]; compound concentration: 0.78uM -0.00158 | [6]; compound concentration: 1.56uM -0.0881 | [6]; compound concentration: 3.13uM -0.475 | [6]; compound concentration: 6.25uM -0.276 | [6]; compound concentration: 12.5uM -0.393 | [6]; compound concentration: 25uM -0.421 | [6]; compound concentration: 50uM -0.311 | [6]; compound concentration: 100uM 0.116 | [6]; compound concentration: 200uM -0.326 | [7]; compound concentration: 0.78uM -0.158 | [7]; compound concentration: 1.56uM -0.00787 | [7]; compound concentration: 3.13uM 0.116 | [7]; compound concentration: 6.25uM 0.0618 | [7]; compound concentration: 12.5uM 0.00378 | [7]; compound concentration: 25uM -0.153 | [7]; compound concentration: 50uM -0.14 | [7]; compound concentration: 100uM -0.166 | [7]; compound concentration: 200uM -0.243 | [8]; compound concentration: 0.78uM 0.11 | [8]; compound concentration: 1.56uM -0.348 | [8]; compound concentration: 3.13uM -0.0607 | [8]; compound concentration: 6.25uM -0.153 | [8]; compound concentration: 12.5uM 0.0225 | [8]; compound concentration: 25uM -0.138 | [8]; compound concentration: 50uM 0.0154 | [8]; compound concentration: 100uM -0.107 | [8]; compound concentration: 200uM -0.288 | [9]; compound concentration: 50uM -0.0362 | [10]; compound concentration: 50uM -0.446 | [10]; compound concentration: 200uM -0.735 | [11]; compound concentration: 50uM -0.406 | [11]; compound concentration: 200uM -0.773 | [12]; compound concentration: 50uM -0.252 | [13]; compound concentration: 50uM -0.0785 | [13]; compound concentration: 200uM -0.634 | [14]; compound concentration: 50uM -0.32 | [15]; compound concentration: 50uM -0.575 | [16]; compound concentration: 50uM 0.0166 | [17]; compound concentration: 50uM -0.22 | [17]; compound concentration: 200uM -0.641 | [18]; compound concentration: 50uM -0.291 | [19]; compound concentration: 50uM 0.0547 | [19]; compound concentration: 200uM -0.255

UniProt Q70EL2
Chain of UniProt Q70EL2 (Q70EL2 whole entry): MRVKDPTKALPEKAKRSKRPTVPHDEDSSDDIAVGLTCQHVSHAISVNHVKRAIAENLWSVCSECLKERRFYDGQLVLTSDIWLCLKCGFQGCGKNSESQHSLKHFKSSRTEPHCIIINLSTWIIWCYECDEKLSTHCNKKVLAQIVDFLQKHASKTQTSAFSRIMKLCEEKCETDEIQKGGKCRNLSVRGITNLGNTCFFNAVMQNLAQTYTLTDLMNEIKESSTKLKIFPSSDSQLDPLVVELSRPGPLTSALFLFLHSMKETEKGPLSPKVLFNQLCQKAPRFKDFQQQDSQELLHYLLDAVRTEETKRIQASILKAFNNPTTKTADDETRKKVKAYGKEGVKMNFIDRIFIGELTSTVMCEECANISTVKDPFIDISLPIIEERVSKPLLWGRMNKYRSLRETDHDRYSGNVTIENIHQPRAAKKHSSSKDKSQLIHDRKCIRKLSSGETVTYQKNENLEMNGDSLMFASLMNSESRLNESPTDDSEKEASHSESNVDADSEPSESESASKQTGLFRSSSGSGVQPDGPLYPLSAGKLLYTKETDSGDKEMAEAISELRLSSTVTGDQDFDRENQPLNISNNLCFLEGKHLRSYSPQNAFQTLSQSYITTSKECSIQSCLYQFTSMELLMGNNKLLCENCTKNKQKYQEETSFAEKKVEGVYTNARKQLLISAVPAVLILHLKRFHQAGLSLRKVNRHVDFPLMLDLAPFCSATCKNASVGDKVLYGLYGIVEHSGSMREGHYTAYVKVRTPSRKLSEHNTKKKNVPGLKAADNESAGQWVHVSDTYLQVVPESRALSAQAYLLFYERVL
active: [15]; compound concentration: 200uM -1.27 | [16]; compound concentration: 200uM -1.03
inactive: [1]; compound concentration: 50uM -0.13 | [1]; compound concentration: 200uM -0.934 | [2]; compound concentration: 50uM -0.103 | [2]; compound concentration: 200uM -0.476 | [3]; compound concentration: 50uM 0.274 | [3]; compound concentration: 200uM -0.808 | [4]; compound concentration: 50uM 0.181 | [4]; compound concentration: 200uM -0.179 | [5]; compound concentration: 50uM 0.189 | [5]; compound concentration: 200uM -0.754 | [9]; compound concentration: 50uM -0.48 | [9]; compound concentration: 200uM -0.823 | [10]; compound concentration: 50uM -0.354 | [10]; compound concentration: 200uM -0.47 | [11]; compound concentration: 50uM -0.228 | [11]; compound concentration: 200uM -0.814 | [20]; compound concentration: 50uM -0.959 | [20]; compound concentration: 200uM -0.772 | [12]; compound concentration: 50uM -0.191 | [12]; compound concentration: 200uM -0.88 | [13]; compound concentration: 50uM -0.338 | [13]; compound concentration: 200uM -0.647 | [14]; compound concentration: 50uM -0.512 | [14]; compound concentration: 200uM -0.481 | [15]; compound concentration: 50uM -0.569 | [16]; compound concentration: 50uM -0.558 | [17]; compound concentration: 50uM -0.0582 | [17]; compound concentration: 200uM -0.311 | [18]; compound concentration: 50uM -0.413 | [18]; compound concentration: 200uM -0.868 | [19]; compound concentration: 50uM 0.37 | [19]; compound concentration: 200uM -0.115

OTUD6B (UniProt Q8N6M0)
Chain of UniProt Q8N6M0 (Q8N6M0 whole entry): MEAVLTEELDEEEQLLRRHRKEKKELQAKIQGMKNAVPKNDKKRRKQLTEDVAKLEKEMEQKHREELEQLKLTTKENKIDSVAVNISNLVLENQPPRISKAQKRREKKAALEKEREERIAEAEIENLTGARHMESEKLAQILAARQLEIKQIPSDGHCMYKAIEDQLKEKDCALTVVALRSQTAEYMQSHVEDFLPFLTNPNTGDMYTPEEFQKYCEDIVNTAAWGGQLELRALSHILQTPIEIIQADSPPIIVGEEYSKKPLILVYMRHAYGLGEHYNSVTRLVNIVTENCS
active: [15]; compound concentration: 200uM -1.26 | [18]; compound concentration: 200uM -1.1
inactive: [1]; compound concentration: 50uM -0.125 | [1]; compound concentration: 200uM -0.283 | [2]; compound concentration: 50uM -0.286 | [2]; compound concentration: 200uM -0.251 | [3]; compound concentration: 50uM -0.254 | [3]; compound concentration: 200uM -0.722 | [4]; compound concentration: 50uM 0.122 | [4]; compound concentration: 200uM -0.00452 | [5]; compound concentration: 50uM 0.0287 | [5]; compound concentration: 200uM -0.0666 | [6]; compound concentration: 0.78uM -0.127 | [6]; compound concentration: 1.56uM -0.0797 | [6]; compound concentration: 3.13uM -0.201 | [6]; compound concentration: 6.25uM -0.105 | [6]; compound concentration: 12.5uM -0.198 | [6]; compound concentration: 25uM -0.128 | [6]; compound concentration: 50uM -0.0883 | [6]; compound concentration: 100uM -0.038 | [6]; compound concentration: 200uM -0.209 | [7]; compound concentration: 0.78uM -0.264 | [7]; compound concentration: 1.56uM -0.2 | [7]; compound concentration: 3.13uM -0.167 | [7]; compound concentration: 6.25uM -0.186 | [7]; compound concentration: 12.5uM -0.156 | [7]; compound concentration: 25uM -0.268 | [7]; compound concentration: 50uM -0.175 | [7]; compound concentration: 100uM -0.224 | [7]; compound concentration: 200uM -0.168 | [8]; compound concentration: 0.78uM -0.139 | [8]; compound concentration: 1.56uM -0.177 | [8]; compound concentration: 3.13uM -0.0832 | [8]; compound concentration: 6.25uM -0.0276 | [8]; compound concentration: 12.5uM -0.0686 | [8]; compound concentration: 25uM -0.159 | [8]; compound concentration: 50uM 0.0307 | [8]; compound concentration: 100uM -0.0663 | [8]; compound concentration: 200uM -0.229 | [9]; compound concentration: 50uM 0.0279 | [9]; compound concentration: 200uM -0.78 | [10]; compound concentration: 50uM -0.398 | [10]; compound concentration: 200uM -0.676 | [11]; compound concentration: 50uM -0.133 | [11]; compound concentration: 200uM -0.53 | [12]; compound concentration: 50uM -0.257 | [12]; compound concentration: 200uM -0.515 | [13]; compound concentration: 50uM -0.181 | [13]; compound concentration: 200uM -0.334 | [14]; compound concentration: 50uM -0.28 | [14]; compound concentration: 200uM -0.784 | [15]; compound concentration: 50uM 0.0579 | [16]; compound concentration: 50uM 0.00143 | [16]; compound concentration: 200uM -0.718 | [17]; compound concentration: 50uM -0.255 | [17]; compound concentration: 200uM -0.521 | [18]; compound concentration: 50uM -0.125 | [19]; compound concentration: 50uM 0.0378 | [19]; compound concentration: 200uM -0.153
